These results are taken from PubChem BioAssay (NCATS).

Experiment [1] in a line: Quantitative High-Throughput drug screen in 47 multiple myeloma cell lines against the NCATS MIPE library collection: OCIMY1_PLB cell viability assay (AID 1918979). Further: nearly all actives have a fitted effect of over 35% in size.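 On viability: 100% = DMSO-only wells and 0% = cell-free media-only wells.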 The procedure, abridged:
(§1)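 qHTS format: cells plated (500/well), pin-dosed with MIPE 4.0 compounds, kept 48 h at 37 °C. Readout was CellTiter-Glo luminescence, median RLU.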

Experiment [2] in a line: Quantitative High-Throughput drug screen in 47 multiple myeloma cell lines against the NCATS MIPE library collection: MM1S_ATCC cell viability assay (AID 1918980). Further: nearly all actives have a fitted effect of over 45% in size.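 On viability (% of control): 100% = wells with DMSO only and 0% = wells with media only.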 In a few lines: as §1
Experiment [3] can be described thus: Quantitative High-Throughput drug screen in 47 multiple myeloma cell lines against the NCATS MIPE library collection: MM1R_ATCC cell viability assay (AID 1918981). Further: nearly all actives have a fitted effect of over 35% in size. In a few lines:
as §1

A short description of experiment [4]: Quantitative High-Throughput drug screen in 47 multiple myeloma cell lines against the NCATS MIPE library collection: KMS34_JCRB cell viability assay (AID 1918985). Further: nearly all actives have a fitted effect of over 40% in size. The procedure, abridged:
as §1

Experiment [5] is described as follows: Quantitative High-Throughput drug screen in 47 multiple myeloma cell lines against the NCATS MIPE library collection: OPM1_PLB cell viability assay (AID 1918989). Further: nearly all actives have a fitted effect of over 40% in size.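 On viability (% of control): 100% = DMSO-only wells and 0% = media-only wells.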 In a few lines: as §1
Experiment [6] can be described thus: Quantitative High-Throughput drug screen in 47 multiple myeloma cell lines against the NCATS MIPE library collection: KMS28PE_JCRB cell viability assay (AID 1918983). Further: nearly all actives have a fitted effect of over 35% in size. The procedure, abridged: as §1
Experiment [7] can be described thus: Quantitative High-Throughput drug screen in 47 multiple myeloma cell lines against the NCATS MIPE library collection: OCIMY7_PLB cell viability assay (AID 1918987). Further: nearly all actives have a fitted effect of over 65% in size. Conditions: OCI-MY7 myeloma viability, CellTiter-Glo ATP, 48 h; viability (% of DMSO): at 45.8 µM (top of the series). The procedure, abridged:
as §1
A general note: ATP-based viability assays read luminescence as a measure of living cells.

Experiment [8] in a line: Quantitative High-Throughput drug screen in 47 multiple myeloma cell lines against the NCATS MIPE library collection: L363_DSMZ cell viability assay (AID 1918984). Further: nearly all actives have a fitted effect of over 40% in size. Conditions: L363 myeloma viability, CellTiter-Glo ATP luminescence, 48 h; viability (% of control): at 45.8 µM (top of the series). In a few lines: as §1
The nature of experiment [9]: Quantitative High-Throughput drug screen in 47 multiple myeloma cell lines against the NCATS MIPE library collection: OCIMY5_PLB cell viability assay (AID 1918988). Further: nearly all actives have a fitted effect of over 65% in size. In a few lines:
as §1

Experiment [10] in a line: Quantitative High-Throughput drug screen in 47 multiple myeloma cell lines against the NCATS MIPE library collection: LP1_DSMZ cell viability assay (AID 1918982). Further: nearly all actives have a fitted effect of over 35% in size. In a few lines:
as §1

The structures appear in SMILES notation. Records with an inconclusive call do not appear. Activity calls are given as the source filed them. The call rests on the fitted dose curve; in most records, active means well fitted cell-killing curve with a large enough effect; inconclusive means small, poorly fitted or top-dose-only effect, or effect the other way; inactive means no such curve, though single readings can be large or run the other way.
Potency means the concentration at half of the fitted maximal effect.

`CC[C@H]1OC(=O)[C@H](C)[C@@H](O[C@H]2C[C@@](C)(OC)[C@@H](O)[C@H](C)O2)[C@H](C)[C@@H](O[C@@H]2O[C@H](C)C[C@H](N(C)C)[C@H]2O)[C@](C)(O)C[C@H](C)C(=NOCOCCOC)[C@H](C)[C@@H](O)[C@]1(C)O`: the Potency result in experiment [1], in experiment [3], in [4] and in experiment [5] was “inactive” throughout. In addition, the Potency in [2] is 20.9 µM (active).
As to `CN(C)c1nc(Cc2ccc(NC(=O)c3ccc(C(F)(F)F)cc3)cc2)nc(N(C)C)c1CC(=O)O`, the Potency result in [1], in experiment [7] and in [5] was “inactive” in each case. Also, the figures for the Potency in experiment [2], in experiment [3] and in [6] were 2.96 µM (active), 9.35 µM (active) and 5.26 µM (active), respectively.
As for `CO[C@H]1O[C@@H]2O[C@@]3(C)CC[C@@H]4[C@@H](C)CC[C@@H]([C@H]1C)[C@@]24OO3`, the Potency result in [1] and in experiment [2] was “inactive” in each case. Moreover, the Potency in experiment [3] is 10.5 µM (active); in [6], 4.18 µM (active); in experiment [7], 0.743 µM (active); in experiment [5] it was 6.62 µM (active).
On to `Cc1cn([C@@H]2C[C@@H](O)[C@H](CO)O2)c(=O)[nH]c1=O`, for which the Potency entry in experiment [1], in [2], in experiment [3], in experiment [8], in [9] and in experiment [5] was “inactive” each time.
In the case of `COc1c(C)c2c(c(O)c1CC=C(C)CCC(=O)O)C(=O)OC2`, the Potency is 13.2 µM (active) in [1]; 3.72 µM (active) in experiment [2]; 11.8 µM (active) in [3]; 4.69 µM (active) in experiment [6]; 4.69 µM (active) in experiment [7]; 7.43 µM (active) in experiment [9]. Moreover, in [5], the Potency is 11.8 µM (active).
Take `Cn1cc(-c2ccc3nnc(Sc4ccc5ncccc5c4)n3n2)cn1`: the Potency result in [1], in experiment [7] and in experiment [5] was “inactive” in each case. The Potency in experiment [2] is 4.18 µM (active); in [3] it was 23.5 µM (active); in experiment [10] it was 0.001 µM (active); in experiment [9], 13.2 µM (active).
In the case of `N#CC(c1ccc(Cl)cc1)c1c(Cl)cc(-n2ncc(=O)[nH]c2=O)cc1Cl` (stereo not drawn), the Potency result in experiment [1] was “inactive”. For the same molecule, the Potency in experiment [2] is 20.9 µM (active); in [3] it was 2.64 µM (active); in [8], 16.6 µM (active); in experiment [7] it was 4.69 µM (active); in [5], 5.9 µM (active).
For the molecule `O=C(O)C1=CO[C@@H](O[C@@H]2O[C@H](CO)[C@H](O)[C@H](O)[C@H]2O)[C@@H]2C(CO)=CC[C@H]12`, the Potency entry in [1], in experiment [3], in experiment [8], in [7] and in experiment [5] was “inactive” in each case. Further, in experiment [2], the Potency is 16.6 µM (active).
In the case of `Oc1ccc(C=Cc2cc(O)cc(O)c2)cc1`, the Potency result in experiment [1], in [6] and in experiment [5] was “inactive” in each case. The Potency in experiment [2] was 18.7 µM (active); in [3], 16.6 µM (active); in experiment [4] it was 5.26 µM (active); in experiment [9], 13.2 µM (active).
As for `CC[C@H](C=C[C@@H](C)[C@H]1CC[C@H]2[C@@H]3CC=C4C[C@@H](O)CC[C@]4(C)[C@@H]3CC[C@]12C)C(C)C`, the Potency result in [1], in experiment [2], in experiment [3], in experiment [8], in experiment [4] and in [5] was “inactive” in each case.
As for `CO[C@H]1/C=C\O[C@@]2(C)Oc3c(C)c(O)c4c(O)c(c(C=NN5CCN(C6CCCC6)CC5)c(O)c4c3C2=O)NC(=O)C(C)=CC=C[C@H](C)[C@H](O)[C@@H](C)[C@@H](O)[C@@H](C)[C@H](OC(C)=O)[C@H]1C`, the Potency in experiment [1] was 9.35 µM (active); in experiment [2] it was 0.296 µM (active); in experiment [3], 0.187 µM (active); in experiment [4] it was 2.96 µM (active); in experiment [9], 0.418 µM (active); in experiment [5] it was 0.264 µM (active).
For the molecule `O=C(CO)N1CCC(c2[nH]nc(-c3ccc(Cl)cc3)c2-c2ccncn2)CC1`, the Potency entry in experiment [1] and in experiment [4] was “inactive” throughout. The Potency in [2] was 20.9 µM (active); in [3] it was 0.662 µM (active); in [6] it was 0.332 µM (active); in [5], 3.32 µM (active).
As to `C[C@@H]1O[C@@H](O[C@H]2CC[C@@]3(C)[C@H](CC[C@@H]4[C@H]3C[C@@H](O)[C@]3(C)[C@@H](C5=CC(=O)OC5)CC[C@]43O)C2)C[C@H](O)[C@@H]1O[C@H]1C[C@H](O)[C@H](O[C@H]2C[C@H](O)[C@@H](O)[C@@H](C)O2)[C@H](C)O1` (stereo in doubt), the Potency in experiment [1] is 0.241 µM (active); in experiment [2] it was 0.34 µM (active); in experiment [3], 0.27 µM (active); in experiment [6] it was 0.152 µM (active); in [8] it was 0.171 µM (active); in experiment [4], 0.34 µM (active). The Potency in experiment [7] is 0.152 µM (active); in experiment [9] it was 0.136 µM (active); in [5], 0.27 µM (active).
For the molecule `C[C@@H]1[C@H](C)CC[C@]2(C(=O)O)CC[C@]3(C)C(=CC[C@@H]4[C@@]5(C)CC[C@H](O)C(C)(C)[C@H]5CC[C@]43C)[C@@H]12`, the Potency in [1] is 54 µM (active); in experiment [3], 21.5 µM (active); in experiment [6], 38.2 µM (active); in experiment [4] it was 34 µM (active); in [9] it was 1.52 µM (active). The Potency entry in experiment [2], in [8] and in experiment [5] was “inactive” throughout.
With `O=C(Nc1cccc(Cl)c1)Nc1ncc(CCNc2ncnc3ccsc23)s1`, the Potency is 5.9 µM (active) in experiment [1]; 16.6 µM (active) in experiment [2]; 5.9 µM (active) in experiment [3]; 5.9 µM (active) in experiment [6]; 6.62 µM (active) in experiment [4]; 0.264 µM (active) in experiment [7]. The Potency in experiment [9] was 0.833 µM (active); in [5], 6.62 µM (active).
For `CC1=C[C@@H]2[C@@H]([C@@H](O)C[C@@]3(C)[C@H]2C[C@@H](C)[C@]3(O)C(=O)CO)[C@@]2(C)Cc3cnn(-c4ccccc4)c3C=C12`, the Potency in experiment [1] is 23.5 µM (active); in [2], 0.0083 µM (active); in experiment [3], 20.9 µM (active); in experiment [8] it was 0.0332 µM (active); in [4], 23.5 µM (active); in experiment [7], 9.35 µM (active). Besides, in experiment [9], the Potency was 1.87 µM (active).
For the molecule `CC(C)c1onc(-c2c(Cl)cccc2Cl)c1COc1ccc(C=Cc2cccc(C(=O)O)c2)c(Cl)c1`, the Potency result in experiment [1], in [10], in experiment [4] and in [5] was “inactive” in each case. In addition, the Potency was 18.7 µM (active) in experiment [2] and 0.148 µM (active) in experiment [3].
For the molecule `C[C@@H]1CCO[C@H]2Cn3cc(C(=O)NCc4ccc(F)cc4F)c(=O)c(O)c3C(=O)N12`, in [1], the Potency entry was “inactive”. Further, the Potency in experiment [2] was 20.9 µM (active); in experiment [3] it was 23.5 µM (active); in experiment [6], 23.5 µM (active); in [9], 20.9 µM (active). In addition, in experiment [8], the viability (% of control) is 92.8% (active).
